In PubChem BioAssay (NCI):
Compounds without any hit were thinned out: in the full panel of roughly 83,000, 20% have a hit.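 For each line, cells grew in 96-well plates with the test compound present at a single concentration for 48 hours.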 Unmarked numbers belong to inactive results. Active and inactive are the calls of the source. How the source made its calls: active means growth percent below 10; inactive means the rest.

Test system: MDA-MB-468 breast
Assay: NCI-60 one-dose screen, 48 h (100 = growth as untreated, 0 = no growth, -100 = all killed)
Settings: 10 µM unless noted

SMILES	growth
Cc1ccc(-c2nc(C#N)c(S(=O)(=O)NCCO)o2)cc1	37.1%
CC(C)(Sc1cc(C(C)(C)C)c(O)c(C(C)(C)C)c1)Sc1cc(C(C)(C)C)c(OC(=O)CCCC(=O)O)c(C(C)(C)C)c1	43.5%
COc1cc(C2CC(c3ccc(Cl)cc3)=NN2C(C)=O)ccc1Oc1ccnc2cc(Cl)ccc12 (configuration not stated)	67.4%
C=C(C=O)[C@@H]1CC[C@]2(CO)CC[C@]3(C)[C@H](CC[C@@H]4[C@@]5(C)CCCNC(C)(C)[C@@H]5CC[C@]43C)[C@@H]12	48.6%
COc1ccccc1N1C(=O)/C(=C/C2=Cc3ccccc3OC2)SC1=S	95%
COC(=O)[C@@H]1CCCN1C(=O)[C@@H]1CCCN1C(=O)[C@H](Cc1ccccc1)NC(=S)Nc1cc(C(F)(F)F)cc(C(F)(F)F)c1	89%
COc1ccc(/C=N/NC(=O)c2ccc(S(C)(=O)=O)cc2)cc1OC	100%
Cc1cc(C(=O)c2ccccc2)cc(C)c1O	111%
Cc1cc(N2CCCCC2)nc(N(CCNc2ccnc3cc(Cl)ccc23)Cc2ccccn2)n1	3.63% (active)
CCN(CC)CCOc1ccc(C2=C(c3ccccc3)CCc3cc(OC)ccc32)cc1	-44.2% (active)
COc1ccc2c(c1)nc(N)c1c3cc(OC)c(OC)cc3cn21	2.7% (active)
O=C(Nc1ccc(-c2nc3ccc(NC(=O)c4ccc(Cl)cc4)cc3[nH]2)cc1)c1ccc(Cl)cc1	-10.8% (active)
Cc1c(C(=O)O)nnn1-c1nccs1	107%
COc1cc([N+](=O)[O-])c2ncccc2c1O	95.1%
COc1ccc(N2CCC(=S)NC2=S)cc1	97.7%
CSc1nc(N)c(NS(=O)(=O)c2ccc(C(C)=O)cc2)c(=O)[nH]1	97%
CN(C)c1ccc2c(c1)OC(N)=C(C#N)C2c1ccc2c(c1)CCCN2C (configuration not stated)	20.6%
O=C1/C(=C/c2ccc(F)cc2)CN(Cc2cn(CCNc3ccnc4cc(Cl)ccc34)nn2)C/C1=C\c1ccc(F)cc1	-64.2% (active)
O=C(NCCCNc1cc(-c2cn(-c3ccccc3)nc2-c2cccc(O)c2)ccn1)c1ccccc1	-61% (active)
COc1c(C)cnc(CSc2nc(-c3ccc(C)cc3)cn2-c2ccc(Cl)cc2)c1C	114%
CC/C(Cc1ccccc1)=C(\c1ccc(OCCN2CCCCCC2)cc1)c1ccc(OC(=O)NCc2ccccc2)cc1	53.3%
O=C(O)Cc1cc(=O)[nH]n(-c2ccccc2)c1=O	102%
Fc1ccc(NCc2cn(-c3ccccc3)nc2-c2ccc(OCc3ccccc3)cc2)cc1Cl	119%
Clc1ccc2c(NC3CCC(N4CCOCC4)CC3)ccnc2c1 (configuration not stated)	9.58% (active)
OC1(c2ccc(Cl)c(C(F)(F)F)c2)CCN(CCCC(c2ccc(F)cc2)c2ccc(F)cc2)CC1	-86% (active)
Cc1ccc([C@H]2c3[nH]c4ccccc4c3C[C@H]3C(=O)N(CCCCCCC(=O)NO)CC(=O)N23)s1	37.3%
CCCC(=O)NC(c1cccnc1)c1cc(C(C)=O)c2cccnc2c1O (configuration not stated)	15.8%
